# High-throughput results (PubChem BioAssay)
# HCMV inh: human cytomegalovirus inhibition. AID 1259415. activity change, negative = inhibition, % at 57.5 µM. HFF cells, HCMV-luciferase reporter, 72 h; stronger effect = lower value. 4.5% of 410,000 active; in the data active means activity change below about -60%; inconclusive means no clear call, values can overlap the other calls; inactive means above about -39%; further: on the % scale 0 is the no-effect control and ±100 the full control effect
#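 Luciferase read-out from HCMV-luciferase-infected HFFs (MOI 1 PFU/cell) 72 h post infection at 37C; compounds added after 16 h cell attachment; activity normalized between buffer-only basal and Salinomycin (10uM) inhibitor controls.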
# HCV inh: HCV inhibition | Huh7.5.1 HCVcc-Cre infection, luciferase reporter, 44 h | Potency, µM (series often up to 41.8 µM), for the others: top-dose activity change, negative = inhibition, actives largely listed as inhibitors | 3.4% of 340,000 active; active means well fitted inhibition curve with a large enough effect; inconclusive means small, poorly fitted or top-dose-only effect, or another doubt; inactive means no such curve, though single readings can be large or run the other way; further: potency means the concentration at half of the fitted maximal effect; on the % scale 0 is the no-effect control and ±100 the full control effect
#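 Infectious HCVcc-Cre (~0.5 moi) was added to cells just after compound, with cells seeded 4 h earlier at 1,000 per well. Luciferase activity after 44 h culture reported infection; substrate was incubated 15 min at room temperature before reading.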
# SARS PLP yeast: inhibitors of SARS-CoV papain-like protease in yeast; S. cerevisiae expressing SARS-CoV PLpro, growth rescue; Potency, µM (doses to about 32.9 µM), for the others: at the highest dose activity, positive = growth rescue, most hits filed as activators; 0.19% of 330,000 active; calls by dose curve; further: potency means the concentration at half of the fitted maximal effect; 0% is about no effect; nearly all actives have a fitted effect of over 55% in size
# Marburg entry inh: inhibitors of Marburg virus binding or cell entry; Marburg virus pseudotyped entry inhibition, cell reporter; Potency, µM (highest dose often 37.8 µM), for inactives: at the top dose activity change, negative = inhibition, most hits filed as inhibitors; 1.8% of 300,000 active; calls by dose curve; tested in HEK293 cells; further: potency means the concentration at half of the fitted maximal effect; on the % scale 0 is the no-effect control and ±100 the full control effect
# FMDV inh: antivirals against foot and mouth disease virus | 1.2% of 410,000 active | Potency, µM (series often up to 57.9 µM), for inactives: at the top dose activity change, negative = inhibition, most hits filed as inhibitors | FMDV antiviral cell-based qHTS | AID 1159524; calls by dose curve; tested in HEK293T cells; further: read-out not given here; potency means the concentration at half of the fitted maximal effect; on the % scale 0 is the no-effect control and ±100 the full control effect; nearly all actives have a fitted effect of over 45% in size
# LASV entry inh: Lassa virus entry inhibition. Potency, µM (series often up to 37.9 µM), for the others: top-dose activity change, negative = inhibition, hits mostly inhibitors. 1.2% of 300,000 active. AID 540256. Lassa virus pseudotype entry inhibition, cell reporter; calls by dose curve; tested in HEK293 cells; further: potency means the concentration at half of the fitted maximal effect; on the % scale 0 is the no-effect control and ±100 the full control effect; nearly all actives have a fitted effect of over 50% in size
# The depositor's hits bear a star; ? = inconclusive; nt = no result given; ! = a repeat was not active; [ ] = remark or other dose. The list is not random: actives were taken first. Their share in the collection is about 8%.
SMILES,HCMV inh,HCV inh,SARS PLP yeast,Marburg entry inh,FMDV inh,LASV entry inh
CCC1CCCCN1C(=O)COc1ccc(N(C)S(=O)(=O)c2ccc(C)cc2)cc1 (centres undefined),-27.1,10µM*,-7.9%,nt,?,nt
O=C(CSc1nc2c([nH]c3ccccc32)c(=O)n1-c1cccc(Cl)c1)NCc1ccccc1,?,nt,nt,nt,-26.6%,?
Cc1cc(-c2ccccc2)cc(-c2ccccc2)[n+]1C,?,-25.1%,0.8%,?,-17.9%,?
COc1cc2c(cc1OC)-c1c3c(cc4c1[C@@H](C2)N(C)CC4)OCO3,-75.6*,?,21.6%,-40.0%,?,?
O=C(Nc1cccc(NC(=O)c2ccc(Cl)cc2Cl)c1)c1cccnc1,19.6,31.6µM*,0.5%,?,?,nt
COc1ccccc1CNC(=O)CCC(=O)N1CC2CCCN2c2ccccc21 (centres undefined),-21.9,nt,nt,nt,-20.0%,-11.0%[46.1 µM]
COc1ccc(-n2c(SCCNCCO)nc3sc4c(c3c2=O)CCCC4)cc1,-9.1,2.82µM*,3.1%,?,-6.9%,?
CN(C(=O)c1cccc(NC(=O)Cc2ccc(NC(=O)C3CCCN(C(=O)CCc4ccccc4)C3)cc2)c1)C1CC1 (centres undefined),9.9,-1.5%[8.37 µM],nt,nt,?,nt
O=C(CCc1ccc(S(=O)(=O)N2CCOCC2)cc1)N/N=C/c1ccc(O)c(O)c1O,-97.9*,-22.3%,?,-47.5%,39.8µM*,-20.0%
COC(=O)c1ccccc1NC(=O)CCCn1nc(C)c2sc3ccccc3c2c1=O,29.5,nt,nt,?,-23.1%,9.6%[46.1 µM]
CCC1OC23CCCCC2C(C#N)(C(=N)O3)C1(C#N)C#N (centres undefined),?,-11.7%,3.6%,1.4%,14.1µM*,19.8%
Clc1ccc([C@@H](c2ccccc2Cl)C(Cl)Cl)cc1,nt,nt,nt,-12.3%,nt,nt
Cc1ccc(NC(=O)c2cc(NC(=O)c3ccco3)ccc2N2CCOCC2)cc1,8.7,12.6µM*,-2.0%,-12.2%,4.4%,?
COc1ccc(OC)c(S(=O)(=O)N(C)CC(=O)Nc2cc(Cl)ccc2OC)c1,5.2,11.2µM*,-13.7%,-23.5%[46.1 µM],?,-2.3%
CC1=CC(C)(C)Nc2ccc(OC(=O)c3ccco3)cc21,-81.8*,?,-9.0%,?,nt,?
CC(=O)N(CCC(Cc1ccccc1)c1ccco1)Cc1ccco1 (centres undefined),24.6,11.2µM*,2.9%,nt,?,nt
CN(C)c1ccc(/C=C/C=C2/SC(=S)N(c3ccccc3)C2=O)cc1,-36.1,6.9%,0.9%,-2.6%,?,-0.6%
COc1ccccc1-n1c2nc3ccccc3nc2c2c(=O)n(-c3cc(C)cc(C)c3)cnc21,-69.4*,?,-28.2%,?,?,5.0%
N#C/C(=C/c1ccc(N2CCCCCC2)o1)c1cccc(F)c1,-80.8*,?,-21.2%,?,-46.5%,3.4%
CS(=O)(=O)N(CC(=O)NCC1CCCO1)c1ccc(Cl)c(Cl)c1 (centres undefined),48.5,6.0%,-2.0%,-13.4%,nt,4.1%
O=C(c1ccc2c(c1)N(Cc1ccc(Cl)cc1)C(=O)c1ccccc1S2(=O)=O)N1CCN(c2ccccn2)CC1,-18.9,nt,nt,-5.3%[46.1 µM],-24.4%,1.9%[46.1 µM]
c1ccc(CCNc2ncnc3scc(C4COc5ccccc5O4)c23)cc1 (centres undefined),-84.5*,12.6µM*,-6.0%,-9.2%,28.2µM*,-27.1%
CC12CC[C@H]3[C@@H](CCC4(O)C[C@H](O)CCC34/C=N/NC(=O)c3ccccc3O)C1(O)CCC2C1=CC(=O)OC1 (some centres undefined),0.0,-10.8%,-1.4%,?,-19.6%,?
COc1cc(C)ccc1Oc1ncnc(N)c1[N+](=O)[O-],40.8,7.0%,-1.9%,nt,-16.9%,nt
CNC(=O)CCc1nc(-c2ccc(C(C)(C)C)cc2)no1,-22.9,-10.8%,-12.1%,0.891µM*,6.3%,?
SMILES,HCMV inh,HCV inh,SARS PLP yeast,Marburg entry inh,FMDV inh,LASV entry inh
CC(C)CC(=O)Nc1nc2nc(-c3ccccc3)cc(=O)n2[nH]1,-4.2,nt,nt,18.3%[46.1 µM],-7.9%,-1.1%[46.1 µM]
Cn1nccc1C(=O)N1CCN(c2ccccc2F)CC1,-6.2,9.3%,1.0%,nt,-2.1%,nt
O=C(OCc1ccccc1F)c1ccc2c(c1)-c1ccccc1C2=O,45.0,8.8%,-4.8%,14.2%,63.5%,2.06µM*
CN(C)c1ccc(/C=C/C=C/c2sc3ccccc3[n+]2C)cc1,-95.3*,?,-0.5%,?,39.8µM*,?
O=C(CSc1nnc(-c2ccccc2)c(-c2ccccc2)n1)Nc1ccc(Br)cn1,1.3,?,-10.7%,?,0.0%,?
CC(C)(C)c1ccc(-c2noc(CCC(N)=O)n2)cc1,?,4.1%,-2.2%,1.46µM*,-25.5%,?
C=CCSc1n[nH]c(-c2ccc(OC)cc2)n1,72.8,19.6%,-15.6%,1.2%,46.7%,-18.2%
COC(=O)c1c(NC(=O)c2cccnc2)sc(C)c1C,nt,10µM*,0.9%,-1.7%,?,20.0%
CCCC(=O)NC(c1ccco1)c1c(O)ccc2ccccc12 (centres undefined),-83.6*,-11.2%,-1.7%,?,-9.1%,-1.5%
Cc1cc(N2CCN(c3ccccc3)CC2)n2cnnc2n1,-32.1,nt,nt,2.3%[46.1 µM],0.0%,4.2%[46.1 µM]
Cc1nc(N2CCCC2)ncc1C(=O)N1CCN(c2ccc(Cl)cc2)CC1,2.2,nt,nt,nt,-23.1%,14.6%[46.1 µM]
COc1ccccc1-c1cc(C(=O)N2CCCC2)no1,51.3,?,-6.7%,?,13.6%,-26.6%[46.1 µM]
CC(=O)N1CCN(c2ccc(NC(=O)c3ccc(Cl)cc3)cc2)CC1,-17.8,7.1%,0.9%,nt,2.1%,nt
COC(=O)c1nn(-c2ccc3c(c2)CCN3C(C)=O)cc1O,?,-6.4%,-9.2%,?,8.91µM*,2.59µM*
Cc1ccc(C2c3[nH]c4ccccc4c3CCN2C(=O)c2ccc(N(C)C)cc2)cc1 (centres undefined),64.0,nt,nt,nt,-17.5%,?
COc1ccc(S(=O)(=O)NCC2CCCN(C(=O)c3cccnc3)C2)cc1 (centres undefined),-60.1*,2.1%,0.1%,?,13.0%,?
CCS(=O)(=O)Nc1cc(C(=O)N2CCCN(C=O)CC2)c2c(c1)nc(-c1ccccc1)n2C,nt,nt,nt,nt,0.0%,nt
O=C(c1cc(-c2ccccc2Cl)on1)N1CCCC1,?,-9.5%,-3.7%,11.2µM*,-20.0%,?
Cc1c(C(=O)C(=O)NCC2CCCO2)c2ccccc2n1C (centres undefined),?,7.8%,0.0%,?,-10.9%,5.6%
CCOC(=O)c1cccc(NC(=O)Cn2ncc3c(=O)oc4ccccc4c32)c1,7.4,nt,nt,4.8%[46.1 µM],-21.3%,6.9%[46.1 µM]
COC(=O)c1[nH]c2ccc(C)cc2c1NC(=O)CN1CCc2cc(OC)c(OC)cc2C1,-10.5,10µM*,7.4%,?,?,-22.9%
CCN(CC(=O)Nc1c(C(=O)OC)[nH]c2ccc(C)cc12)c1ccc2c(c1)OCO2,-5.4,8.91µM*,20.3%,-18.2%,-24.8%,-20.4%
